Drawing on PubChem BioAssay AID720504 (National Center for Advancing Translational Sciences (NCATS), 2013), this text covers max response, negative = inhibition and Potency for 90 compounds.

The campaign covered roughly 360,000 compounds. About 10,000 (2.8%) were called active. Another 4% or so got no clear call; they are omitted. The entries come from a sample that favours actives as a whole. Values without a mark were called inactive. The call rests on the fitted dose curve; in most records, active means well fitted inhibition curve with a large enough effect; inconclusive means small, poorly fitted or top-dose-only effect; inactive means flat fitted curve, though single readings scatter.
On the % scale 0 is the no-effect control and ±100 the full control effect; potency means the concentration at half of the fitted maximal effect.

The target in the assay is Serine/threonine-protein kinase PLK1 (Homo sapiens) (UniProt P53350). Briefly: qHTS for Inhibitors of PLK1-PDB (polo-like kinase 1 - polo-box domain): Primary Screen. Further: nearly all actives have a fitted effect of over 65% in size. On max response, negative = inhibition: series mostly up to about 57 µM. Conditions: Plk1 PBD binding of FITC phosphopeptide, fluorescence polarization.
Chain of Serine/threonine-protein kinase PLK1 (Homo sapiens) (P53350 whole entry, looked up, the tested form may be a part): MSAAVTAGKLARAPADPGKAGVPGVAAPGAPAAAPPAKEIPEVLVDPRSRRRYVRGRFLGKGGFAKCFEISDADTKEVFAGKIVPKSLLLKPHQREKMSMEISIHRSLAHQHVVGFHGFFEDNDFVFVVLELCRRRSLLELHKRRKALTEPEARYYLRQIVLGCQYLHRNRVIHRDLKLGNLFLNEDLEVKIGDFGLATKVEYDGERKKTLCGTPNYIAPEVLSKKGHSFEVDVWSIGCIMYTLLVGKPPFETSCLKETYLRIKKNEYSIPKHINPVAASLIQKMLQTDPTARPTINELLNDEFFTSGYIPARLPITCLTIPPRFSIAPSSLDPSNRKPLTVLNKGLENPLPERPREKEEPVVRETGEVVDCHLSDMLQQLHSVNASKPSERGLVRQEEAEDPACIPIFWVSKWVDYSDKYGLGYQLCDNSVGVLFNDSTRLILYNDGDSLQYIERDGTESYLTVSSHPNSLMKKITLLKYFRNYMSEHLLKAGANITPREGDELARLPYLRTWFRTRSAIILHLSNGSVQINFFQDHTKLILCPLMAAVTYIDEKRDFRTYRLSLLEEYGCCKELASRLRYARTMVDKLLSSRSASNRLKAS
For `CN(Cc1ccccc1)C(=O)CCC1CCN(C(=O)c2ccco2)CC1`, the max response, negative = inhibition is -7.2%.
In the case of `O=[N+]([O-])c1cc(Cl)cc(/C=N/NC(=S)Nc2cc(S(=O)(=O)N3CCOCC3)ccc2Cl)c1O`, the Potency is 10.6 µM (active).
As to `Cc1cn([C@H]2C[C@H](O)[C@@H](CNC(=O)[C@H](N)Cc3cccnc3)O2)c(=O)[nH]c1=O`, the max response, negative = inhibition was -0.77%.
For the compound `O=[N+]([O-])c1cc(S(=O)(=O)Nc2cccc(Cl)c2)ccc1N=Nc1c(O)[nH]c2ccccc12`, the Potency was 84.4 µM (active).
`COc1ccc(C(C[N+](=O)[O-])n2nc(C)cc2C)cc1` (stereo not given): the Potency is 26.7 µM (active).
Take `Nc1[nH]c(=S)nc2nc(-c3ccccc3)c(-c3ccccc3)nc12`: the Potency was 21.2 µM (active).
Consider `Cc1ccc(C(O)c2ncc(-c3ccccc3F)[nH]2)cc1F` (stereo not given), for which the max response, negative = inhibition was -7.55%.
Same read-out and setting: the result for `Cc1cccc(N2C(=O)SC(N(CC(=O)O)c3cccc(C)c3)C2=O)c1` (stereo not given) reads -27.2%.
Still for that read-out and setting: the result for `C[N+](C)(C)CCNC(=O)c1c[nH]c2ccccc12` reads -0.504%.
Still for that read-out and setting: for `COc1cccc(NC(=O)C2(C)CCN2Cc2ccccc2Cl)c1` (stereo not given) the value was 4.24%.
`COC(=O)c1ccc2nc(-c3ccc(C)cc3)c(Cc3ccc(OC)cc3C)n2c1`: the max response, negative = inhibition is -3.95%.
On to `Cc1ccc(S(=O)(=O)N2CC3C(=O)C[C@@H](c4ccccc4Cl)N(S(=O)(=O)c4ccc(C)cc4)C3CC2c2ccccc2)cc1` (stereo not given in full), for which the max response, negative = inhibition was 1.78%.
With `COc1ccc(NC(=O)CSc2ncnc3[nH]ncc23)cc1`, the Potency was 3.77 µM (active).
Consider `O=C(NCC(O)c1nc2ccccc2[nH]1)c1ccc(Br)cc1` (stereo not given), for which the max response, negative = inhibition was -3.2%.
On the same count and under the same terms, for `Cc1cc(C)n(-c2nc(O)cc(=O)[nH]2)n1` the value was -2.57%; for `COc1ccc(NC(=O)C(c2ccncc2)n2c(=O)c(-c3cc4ccccc4[nH]3)nc3ccccc32)cc1` (stereo not given), 12.4%.
For `O=C(c1ncn2c1c(=O)[nH]c1ccccc12)N1CCc2ccccc2C1`, the max response, negative = inhibition was 6.5%.
For the compound `Cc1ccc2c(c1)C(c1ccccc1)N(C(=O)c1ccc(F)cc1)CC(=O)N2` (stereo not given), the max response, negative = inhibition was -0.372%.
Still for that read-out and setting: for `Cc1ccc(Cc2c(-c3ccccc3)nc3ccc(Cl)cn23)cc1` the value was -1.42%; for `O=C(CN1C(=O)C2C3C=CC(C3)C2C1=O)Nc1nc(-c2ccccn2)cs1` (stereo not given), -7.14%; for `Fc1cccc(Cc2c(-c3ccc(Cl)cc3)nc3ccc(Cl)cn23)c1`, 9.81%.
Regarding `COc1cc(C(=O)N2CCOC23CCN(Cc2ccccc2)CC3)cc(OC)c1OC`, the max response, negative = inhibition was 1.8%.
Regarding `O=C(Nc1ccc(N2CCOCC2)cc1)c1cccc(S(=O)(=O)N2CCOCC2)c1`, the max response, negative = inhibition is -5.11%.
As to `COc1ccc([C@H]2CC(=O)C=C(c3ccc(CO)cc3)C2)cc1`, the Potency is 23.8 µM (active).
As for `Cc1cc(Br)cn2c(Cc3ccccc3C(F)(F)F)c(-c3ccc(Cl)cc3)nc12`, the max response, negative = inhibition is 2.92%.
Still for that read-out and setting: the result for `OCCC#Cc1ccc(N2C(c3ccsc3)=Cc3ccc(F)cc3C2c2c[nH]c3ccccc23)cc1` (stereo not given) reads -1.41%; that for `Cc1c(C(=O)NCC2CC2)sc(=O)n1Cc1cccc(F)c1`, 3.08%.
Consider `Cc1cc(C(=O)CC#N)c(C)n1-c1c(C)n(C)n(-c2ccccc2)c1=O`, for which the Potency is 21.2 µM (active).
As for `CCN(CC)C(=O)C1=C(C)N(Cc2ccc(F)cc2)C(=O)C(CC(=O)NC2CCCC2)C1` (stereo not given), the max response, negative = inhibition was 3.61%.
On the same count and under the same terms, the result for `Cc1ccc(C)c(NC(=O)C2CCCN2C(=O)OC(C)(C)C)c1` (stereo not given) reads -4.64%; that for `CC(=O)NC(c1ccccc1)c1nc(-c2cccc(C(C)C)c2)cs1` (stereo not given), 4.75%.
As for `Cc1ccc(CSc2nsc(C)c2C#N)cc1`, the Potency was 15 µM (active).
`CC(C)CCN1CCN(Cc2ccc(C(F)(F)F)cc2)CC1CCO` (stereo not given): the max response, negative = inhibition was 4.35%.
With `COC(=O)[C@@]12C[C@@H](CC(=O)N3CCC(c4ccccc4)CC3)C(=O)N(Cc3ccccc3)C1=CCC(C)(C)C2`, the max response, negative = inhibition is -1.16%.
Same read-out and setting: the result for `Nn1c(SCC(=O)Nc2nccs2)nnc1-c1ccco1` reads -17.8%.
For `CCNC(=O)C1(C)CCCN(C(=O)c2c(C)noc2C)C1` (stereo not given), the max response, negative = inhibition was -0.543%.
Same read-out and setting: for `Cc1c(C)c2cc3c4c(oc3c(C)c2oc1=O)CCCC4` the value was -0.836%; for `COC(=O)C(Cc1c[nH]c2ccccc12)NC(=O)CCNC(=O)c1ccco1` (stereo not given), 3.99%.
Turning to `CCN(CC)CCn1cnc2c1c(=O)[nH]c(=O)n2Cc1ccccc1`, the max response, negative = inhibition was -4.34%.
The same measure, in the same setting: for `O=C(Nc1ccc(Cl)cc1)c1csc([C@@H]2O[C@H](CO)[C@H](O)[C@H](O)[C@H]2O)n1` the value was 2.4%.
Still for that read-out and setting: for `COc1cccc(-c2ccc3c(c2)N(Cc2ccccc2OC)C(=O)C(C)S3)c1` (stereo not given) the value was 0.113%; for `Nc1nnn(CC(=O)N/N=C/c2ccc(O)cc2)n1`, -3.01%.
The same measure, in the same setting: for `O=C(Nc1ccncc1)Nc1ccc(F)cc1` the value was 2.49%.
As for `CCn1c(SCC(=O)N/N=C/c2ccccc2OCC(=O)O)nnc1-c1ccc(C(C)(C)C)cc1`, the max response, negative = inhibition is 5.13%.
With `CCn1c(SC)nc(O)c(C(c2ccc(OC)c(O)c2)c2c(O)nc(SC)n(CC)c2=O)c1=O`, the Potency is 16.8 µM (active).
With `CC(=O)c1ccccc1NC(=O)C1CC(=O)N(c2ccc3c(c2)OCCO3)C1` (stereo not given), the max response, negative = inhibition was 7.84%.
For `S=c1ccc2ccccc2[nH]1`, the Potency is 10.6 µM (active).
As for `CCn1c(CNC(=O)c2ccccc2)nnc1SCC(=O)N1CCN(c2ccccc2)CC1`, the max response, negative = inhibition is -1.21%.
On the same count and under the same terms, for `Cc1cc(N2C(=O)C(=O)/C(=C(/O)c3ccccc3)C2c2cccc(Br)c2)no1` (stereo not given) the value was -15%.
Same read-out and setting: for `COc1ccc(N(CC(=O)NCC2CCCO2)C(=O)CCC(=O)Nc2nccs2)c(OC)c1` (stereo not given) the value was -9.55%; for `COc1ccc(C2CC(c3ccccc3)=NN2C(=O)COC(=O)COc2ccccc2)cc1` (stereo not given), -2.07%; for `CC1(C(=O)NCc2cccc3ccccc23)CCN1Cc1ccc(-c2ccccc2)o1` (stereo not given), -8.62%.
Regarding `CC(C)c1ccc2c(c1)c(SC(C)(C)C)c(CC(C)(C)C(=O)O)n2Cc1ccc(Cl)cc1`, the Potency was 16.8 µM (active).
In the case of `CCOC(=O)c1cccc(NC(=O)CCc2nnc3ccc(N4CCOCC4)nn23)c1`, the max response, negative = inhibition was 2.15%.
As for `CN1CCN(c2ccc(NC(=O)c3ccc4c(c3)[nH]c(=O)n4Cc3ccc(F)cc3)cc2)CC1`, the max response, negative = inhibition was -2.57%.
Same read-out and setting: for `Clc1cccc(Cc2c(-c3cccc(Cl)c3)nc3ccc(Cl)cn23)c1` the value was -13.7%; for `Cc1cccc(-c2cnc(C(O)c3ccc4ccccc4c3)[nH]2)c1` (stereo not given), -0.198%.
Turning to `CC(C)C[C@@H]1Cc2[nH][nH]c(=O)c2[C@H](CCc2ccccc2)O1`, the max response, negative = inhibition was -16.3%.
The same measure, in the same setting: the result for `O=C(CN1CCN(Cc2ccccc2)CC1)NC(c1ccccc1)c1ccccc1` reads -13.1%.
As for `CCc1ccc(N(CC(=O)NCc2cccnc2)S(=O)(=O)c2ccccc2)cc1`, the max response, negative = inhibition was -2.42%.
Same read-out and setting: for `Cn1c(=O)c2cc(NC(=O)NCCc3cccs3)ccc2n1Cc1cccc(C(F)(F)F)c1` the value was -2.39%; for `CC(=O)NCCC(=O)Nc1cc(S(=O)(=O)N2CCOCC2)ccc1N1CCOCC1`, -0.805%.
For the compound `CCc1nnc(NC(=O)c2ccco2)s1`, the max response, negative = inhibition was -6.68%.
For the compound `COc1ccc(NC(=O)Cn2ncn3c(cc4ccccc43)c2=O)c(OC)c1OC`, the max response, negative = inhibition was -11.6%.
Same read-out and setting: the result for `CC(=O)N=c1ncn(CC(COC(C)=O)OC(C)=O)c2nc[nH]c12` (stereo not given) reads -2.18%; that for `O=C(CC[C@H]1O[C@@H](n2ccc(=O)[nH]c2=O)[C@H](O)[C@@H]1O)N[C@H](Cc1ccccc1)C(=O)NCCCN1CCCC1=O`, -13.5%; that for `CCc1nc2c(=O)[nH]cnc2o1`, -1.77%.
Same read-out and setting: the result for `N#CC1(Nc2ccc3c4c(cccc24)CC3)CCCCC1` reads -12.6%.
`COCCNc1nc(NCc2ccc(NC(C)=O)cc2)c2sccc2n1`: the max response, negative = inhibition was -10.2%.
The same measure, in the same setting: the result for `CCc1nc2ccc(C(=O)Nc3cc(-c4ccccc4)ccc3OC)cn2c1N(CC)CC(=O)N(C)C` reads -4.06%.
As to `COc1cccc(-n2nc(C(=O)N3CCN(Cc4ccccc4)CC3)c3ccccc3c2=O)c1`, the Potency was 29.9 µM (active).
In the case of `Fc1ccc(OCc2nn3c(Cn4nnc5ccccc54)nnc3s2)cc1`, the Potency was 11.9 µM (active).
`O=C(Nc1ccc(S(=O)(=O)N2CCOCC2)cc1)C1CCN(S(=O)(=O)c2ccc(Cl)cc2)CC1`: the max response, negative = inhibition was 3.5%.
Turning to `Cc1coc2c(O)cc3c(c12)OC1(N2CCCCC2)C(=O)NCCCC31` (stereo not given), the Potency is 15 µM (active).
As to `S=c1[nH]nc(Nc2ccccc2)s1`, the Potency was 23.8 µM (active).
With `Nc1nc2c(ncn2[C@@H]2O[C@H](CNS(=O)(=O)N3CCc4ccccc4C3)[C@@H](O)[C@H]2O)c(=O)[nH]1`, the max response, negative = inhibition was -3.21%.
On the same count and under the same terms, for `CSCCC(NS(=O)(=O)c1ccccc1F)C(=O)N1CC=C(c2ccccc2)CC1` (stereo not given) the value was 0.274%; for `O=C(N/N=C/c1cc2c(cc1Br)OCO2)C1COc2ccccc2O1` (stereo not given), 6.15%.
Regarding `Cc1cccc(CS(=O)(=O)c2ncc(Cl)c(C(=O)Nc3ccc(F)cc3)n2)c1`, the Potency was 16.8 µM (active).
`CCOC(=O)c1cnc(SCC(=O)NCc2ccco2)nc1N`: the max response, negative = inhibition was -1.79%.
Still for that read-out and setting: for `CC1(C)CC(=O)C=C(c2ccc(COC(=O)c3cc(F)cc(F)c3)cc2)C1=O` the value was -3.92%.
As for `Nc1ccccc1SC(C[N+](=O)[O-])c1ccccc1` (stereo not given), the Potency is 0.752 µM (active).
In the case of `O=C1CSC(=S)N1/N=C/c1ccc(O)c([N+](=O)[O-])c1`, the Potency was 23.8 µM (active).
For `COCCCNC(=O)c1ccc(CNS(=O)(=O)c2ccc(NC(C)=O)cc2)cc1`, the Potency was 26.7 µM (active).
With `CN(C)c1ccc(/C=N/NC(=O)C(O)c2ccc(Br)cc2)cc1` (stereo not given), the max response, negative = inhibition is -14.9%.
The same measure, in the same setting: for `CCCNC(=O)c1cc(C2CCCCN2S(=O)(=O)c2cn(C)cn2)on1` (stereo not given) the value was -4.21%; for `COc1ccc(N)c(C)c1`, -0.841%.
Still for that read-out and setting: for `COc1ccc2cc(C3=CC(=O)C[C@H](c4ccc5c(c4)OCO5)C3)ccc2c1` the value was 4.54%.
`CC(C)C[C@H]1CN([C@@H](Cc2ccccc2)CN2CCC[C@@H]2CN2C(=O)C(=O)NC[C@@H]2Cc2ccc(O)cc2)C(=O)C(=O)N1CCc1ccccc1`: the max response, negative = inhibition was 0.344%.
Still for that read-out and setting: for `O=S(=O)(NC1CCCCC1N1CCC(O)CC1)c1ccc(Cl)cc1` (stereo not given) the value was -6.48%.
